PubChem BioAssay AID1621 (Southern Research Specialized Biocontainment Screening …, 2009)
Out of some 290,000 compounds screened, about 60 (0.02%) were called active. Inconclusive results (about 1%) are left out. No rule for the calls is given here. These entries were drawn from the full list. Results with a measured potency or affinity are listed apart.

Test: West Nile virus antiviral activity, cell-based, CPE readout (AID 1621)
Conditions: West Nile virus-infected cells, at 10 µM, hits give high values

CPE inhibition, inactive:
O=C(COc1ccc(S(=O)(=O)N2CCc3ccccc32)cc1Cl)NCc1ccccn1 -0.17%
CCOc1ccc(NC(=O)C(C)O)c(NS(=O)(=O)c2ccc(CCNC(C)=O)cc2)c1 (configuration not stated) -0.27%
O=C(CNS(=O)(=O)c1ccccc1)OCC(=O)c1ccc(Br)cc1 -0.68%
CCOC(=O)C1C(=O)CC(C)(O)C(C(=O)OCC)C1c1ccc(NC(C)=O)cc1 (configuration not stated) 0%
O=C1CSC(c2cn(-c3ccccc3)nc2-c2ccccc2)N1Cc1ccco1 (configuration not stated) -0.03%
O=C(NC1CCS(=O)(=O)C1)c1sc2ccccc2c1Cl (configuration not stated) 1.04%
CCCC1CCC(C(=O)Nn2cnc3ccccc3c2=O)CC1 (configuration not stated) 0.33%
Cc1[nH]c(=O)c(C#N)c(C)c1CCC(=O)NCc1ccc(Cl)cc1 0.96%
Cc1nc(Cl)sc1C(=O)NC(C)c1ccc(Cl)cc1 (configuration not stated) -0.9%
O=C1CN(C(=O)c2ccc(Cl)nc2)c2ccccc2N1 0.17%
CC(C)(C)c1ccc(NC(=O)CSc2nnc(-c3n[nH]c4ccccc34)o2)cc1 0.07%
Cc1cc(C)c2nc(N3CCCC(C(=O)NCCCN4CCOCC4)C3)sc2c1 (configuration not stated) -0.13%
Cc1cc(C)c2nc(N3CCCC(C(=O)NCCN4CCOCC4)C3)sc2c1 (configuration not stated) -0.73%
COC(=O)c1ccccc1NC(=S)N(Cc1ccc2c(c1)OCO2)Cc1cc2cc(C)ccc2[nH]c1=O 0.29%
Cc1[nH]c(C(=O)O)c(C)c1C(=O)OC(C)C 0.13%
CC(C(=O)NC(C)(C)C)N1C(=O)c2cccc3cccc(c23)C1=O (configuration not stated) -0.58%
NCCNC(=O)c1c(NC(=O)c2ccccc2)sc2c1CCCC2 -0.62%
CN(C)CCNC(=O)c1c(NC(=O)c2ccccc2)sc2c1CCCC2 2.53%
CCc1cccc(NC(=O)C2CCCN2S(=O)(=O)c2cccc3cccnc23)c1 (configuration not stated) -0.25%
Cc1cccc2c1-c1sc(C(=O)NCCCN3CCC(C)CC3)cc1CO2 1.03%
O=C(NC1CC1)c1cc2c(s1)-c1ccccc1OC2 1.08%
Cc1cccc2c1-c1sc(C(=O)NCCCN3CCCC(C)C3)cc1CO2 (configuration not stated) -0.27%
O=C(NCCCN1CCOCC1)c1cc2c(s1)-c1ccccc1OC2 0.21%
CCN1CCN(CCCNC(=O)c2cc3c(s2)-c2ccccc2OC3)CC1 35.2%
O=C(NCc1cccs1)c1cc2c(s1)-c1ccccc1OC2 0.12%
Cc1cccc2c1-c1sc(C(=O)NCCCN3CCc4ccccc4C3)cc1CO2 -0.65%
CCCN1CCN(CCCNC(=O)c2cc3c(s2)-c2c(C)cccc2OC3)CC1 -0.21%
CC1(C)SC2c3ccccc3C(=O)N2[C@@H]1C(=O)O (some centres not stated) 1.57%
COc1ccc(C2/C=C\CN(C(=O)OCc3ccccc3)CC(=O)N2Cc2ccc(F)cc2)cc1 (configuration not stated) -0.53%
O=c1c2ccccc2cnn1Cc1cccc(Br)c1 0%
COc1ccc(-c2noc(N3CCCC(C(=O)Nc4cc(F)ccc4F)C3)n2)cc1 (configuration not stated) -0.21%
CCSc1nnc(Nc2ccccc2)s1 0.4%
C/C(=N\NC(=O)c1nn(C)c(C)c1Br)c1ccc(NC(=O)c2ccc(C)s2)cc1 -0.9%
Cc1ccc(S(=O)(=O)NC(C)CCc2ccccc2)cc1 (configuration not stated) -1.02%
COc1cc2ccccc2cc1C(=O)NC(=S)Nc1nnn(C)n1 0.33%
Cc1sc(/C=C2\C(=O)ON=C2c2ccccc2)cc1Br 0.35%
CC(C)NC(=O)c1ccc(-c2ccc(Cl)c(C(F)(F)F)c2)o1 -0.86%
CCOC(=O)C1C(c2cccs2)NC(=O)N(C)C1(O)C(F)(F)F (configuration not stated) -0.41%
CCCCNC(=O)c1onc(CSc2cc(C)cc(C)c2)c1C(=O)NCCCC -0.6%
COCCNC(=O)c1onc(CSc2cc(C)cc(C)c2)c1C(=O)NCCOC 0.39%
O=C(CC(=O)Nc1ccccc1C(=O)O)NNC(=O)Cc1ccccc1 -0.29%
CN(C)C(=O)N1CCN(c2nc(-c3ccccc3)cs2)CC1 -0.36%
O=C(CCCl)N1CCN(c2nc(-c3ccccc3)cs2)CC1 1.96%
CCCNc1c(NC(=O)c2cccs2)c(=O)oc2ccccc12 -0.26%
Cc1ccc(NC(=O)C(C)N2C(=O)c3ccccc3C2=O)cc1C (configuration not stated) 0.2%
CCOC(=O)CN1C(=O)N[C@@H](c2cccc(C(F)(F)F)c2)[C@H](C(C)=O)[C@H]1C -0.43%
CCN(CC)CCC(c1ccc(N(C)C)cc1)c1c(OC)cc(OC)c2c(-c3ccccc3)cc(=O)oc12 (configuration not stated) -0.46%
CCN(CC)CCC(c1cc(OC)c(OC)c(OC)c1)c1c(OC)cc(OC)c2c(C)cc(=O)oc12 (configuration not stated) -0.13%
CONC(=O)Nc1ccccc1[N+](=O)[O-] 0.1%
CCOC(=O)c1[nH]c2ccccc2c1NC(=O)C(C)(C)C 0.96%
CCCC(=O)Nc1c(C(=O)OCC)[nH]c2ccccc12 0%
Cc1ccc(Sc2c(C)nn(C(=O)c3cccc(S(=O)(=O)N4CCOCC4)c3)c2C)cc1 0.04%
O=C(Nc1ccc(S(=O)(=O)Nc2nccs2)cc1)c1ccc(=O)[nH]c1 -0.06%
CCOc1ccc(NC(=O)c2c(NC(=O)CN3CCCC3)sc3c2CCC3)cc1 -0.99%
CN1CCN(CC(=O)Nc2sc3c(c2C(=O)Nc2ccccc2)CCCC3)CC1 1.23%
CCOC(=O)c1c(N)c2cc([N+](=O)[O-])ccc2n1C 0.7%
COCC(C)n1c(SCc2cc(C(=O)OC)c(C)o2)nc2ccccc2c1=O (configuration not stated) -0.56%
CC(=O)c1ccc(N2CCN(c3ccc(S(=O)(=O)NCCN(C)C)cc3[N+](=O)[O-])CC2)cc1 -0.21%
CC(=O)c1ccc(N2CCN(c3ccc(S(=O)(=O)NCCCN(C)C)cc3[N+](=O)[O-])CC2)cc1 -2.19%
COCCn1nnnc1C(c1cccs1)N1CCN2CCCC2C1 (configuration not stated) 0.23%
CCOC(=O)c1c(N)sc(C(=O)Nc2ccccc2)c1C -0.25%
CCOC(=O)c1c(NC(=O)CSc2cccc[n+]2[O-])sc(C(=O)Nc2ccccc2)c1C -0.77%
Cc1cnc(NC(=O)Cc2cccs2)s1 0.29%
COc1ccc(C2c3sc(=O)[nH]c3SC3C4CCC(C4)C23)cc1OC (configuration not stated) 0.48%
O=C(c1cc2ncccn2n1)N1CCc2c([nH]c3ccccc23)C1c1ccccc1F (configuration not stated) 2.67%
CCc1cc(C(=O)N2CCc3c([nH]c4ccccc34)C2c2ccc(OC)cc2F)no1 (configuration not stated) 19.3%
C=CCn1c(SCC(=O)NNC(=O)Nc2ccc(C)cc2)nnc1-c1ccccc1 0.45%
c1ccc2c(c1)CN1CCCC1=N2 0.51%
O=C1CN2C(=Nc3ccc(Br)cc3C2c2ccccc2)CCN1 (configuration not stated) -0.54%
CCN1CCc2nc3ccccc3c(C(=O)Nc3ccc(F)cc3)c2C1 -0.07%
Cc1ccc(OCC(O)Cn2c(N3CCCCC3)nc3c2c(=O)[nH]c(=O)n3C)cc1C (configuration not stated) -0.27%
CCOC(=O)NN1C(=O)c2ccccc2NC1c1ccccn1 (configuration not stated) 0.09%
O=C(Nc1ccccc1N1CCCC1)c1ccccc1Cl -1.13%
Cc1ccccc1/C=N/N1C(=O)CSC1=S 0.91%
Cc1ccc2cc(CN(CCN(C)C)C(=O)Nc3ccc(Cl)cc3)c(=O)[nH]c2c1 2.9%
Cc1ccc2[nH]c(=O)c(CN(CCCN(C)C)C(=O)Nc3cccc(Cl)c3)cc2c1 -1.48%
NC(=O)c1ccc(NC(=O)CSc2nnc(-c3cccnc3)n2Cc2ccco2)cc1 -0.08%
c1ccc(COC2CCCN(Cc3nc(Cc4ccccc4)no3)C2)cc1 (configuration not stated) -1.71%
CC(=O)Oc1ccc2occ(-c3ccccc3)c2c1 -0.4%
CCN(CC)S(=O)(=O)c1ccc(NC(=O)c2cc(-c3ccccc3)nc3ccccc23)cc1 -0.41%
CCN(CC)S(=O)(=O)c1ccc(C(=O)O)cc1 0.13%
CCOC(=O)C1(Cc2ccccc2C(F)(F)F)CCN(C2CCN(C(C)=O)CC2)CC1 -1.08%
CCOC(=O)C1(Cc2ccccc2C(F)(F)F)CCN(C2CCCC2)CC1 -0.59%
CC1CCC2C(=O)N(c3cccc(C(=O)Nc4ccccc4Cl)c3)C(=O)C2C1 (configuration not stated) 0.29%
Cc1ccc(S(=O)(=O)c2nc(-c3cccs3)oc2SCC(N)=O)cc1 2.11%
COc1ccc2cc(-c3cc(C(=O)OCC(=O)Nc4c(C)n(C)n(-c5ccccc5)c4=O)c4ccccc4n3)ccc2c1 -0.17%
Cc1c(NC(=O)COC(=O)c2cc(-c3cccc4ccccc34)nc3ccccc23)c(=O)n(-c2ccccc2)n1C -0.96%
COc1ccc(NS(=O)(=O)c2ccc(O)c(NC(=O)c3ccc(S(=O)(=O)N4CCCCCC4)cc3)c2)cc1 2.03%
COc1ccc(/C(N)=N/OC(=O)c2ccc(Br)o2)cc1 0%
CCn1c(SCC(=O)C(C)(C)C)nnc1-c1cccnc1 -0.07%
CCN(CCN(C)C)C(=O)C1CCN(S(=O)(=O)c2c(C)noc2/C=C/c2ccccc2F)CC1 0.04%
CNC(=O)C1CCN(S(=O)(=O)c2c(C)noc2/C=C/c2ccccc2F)CC1 -1%
